# Test results as given in PubChem BioAssay AID651903 (Broad Institute, 2012).
# About 1,100 (5%) of roughly 22,000 compounds were called active. Cut-off read from the data, not from the text of the source: active = activity score above about 55%; inconclusive = no clear call, values can overlap the other calls; inactive = below that. The sample as a whole holds a higher share of actives than the screen did.
# Experiment: T. cruzi growth inside host cells – cell-based, plate reader, single point, set 2, primary screen (AID 651903);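 note: parasites and compound incubated about four days before reading; 0% = median of neutral control wells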
# Settings: intracellular Trypanosoma cruzi in host cells, at 5.01 µM, active compounds read high
row,SMILES,activity score (inhibition)
1,COc1ccc(NC(=O)Nc2cccc3c2O[C@@H](CN(C)Cc2ccncc2)[C@H](C)CN([C@H](C)CO)C3=O)cc1,-7.67% (inactive)
2,C[C@@H]1CN([C@H](C)CO)C(=O)c2cc(NC(=O)c3ccncc3)ccc2O[C@H]1CN(C)C(=O)Nc1ccc(C(F)(F)F)cc1,1.32% (inactive)
3,C[C@@H]1CN([C@H](C)CO)C(=O)Cc2cc(NC(=O)Nc3ccc4c(c3)OCO4)ccc2O[C@H]1CN(C)Cc1ccc(C(F)(F)F)cc1,64.6% (active)
4,Cc1noc(C)c1NC(=O)Nc1ccc2c(c1)CC(=O)N([C@@H](C)CO)C[C@@H](C)[C@@H](CN(C)Cc1ccc(Cl)c(Cl)c1)O2,0.719% (inactive)
5,Cc1ccc(S(=O)(=O)Nc2cccc3c2O[C@H](CN(C)CC2CCCCC2)[C@H](C)CN([C@H](C)CO)C3=O)cc1,2.35% (inactive)
6,C[C@H](CO)N1C[C@H](C)[C@H](CN(C)C(=O)Nc2ccc3c(c2)OCO3)Oc2ncc(C#Cc3cccc(F)c3)cc2C1=O,25.3% (inactive)
7,C[C@@H]1CN([C@H](C)CO)C(=O)Cc2cc(NC(=O)Nc3ccc(C(F)(F)F)cc3)ccc2O[C@@H]1CN(C)S(=O)(=O)c1ccccc1,70% (active)
8,O=C(O)c1cccc(/C=N/NC(=O)c2cccc(C(=O)NO)c2)c1,-15.8% (inactive)
9,C[C@@H]1CN([C@@H](C)CO)C(=O)c2cccc(NC(=O)c3ccc(-c4nccs4)cc3)c2O[C@@H]1CN(C)S(=O)(=O)c1ccccc1,24.8% (inactive)
10,C[C@@H]1CN([C@H](C)CO)C(=O)c2cccc(NC(=O)Nc3cccc4ccccc34)c2O[C@@H]1CN(C)C(=O)Nc1cccc2ccccc12,4.54% (inactive)
11,C[C@H](CO)N1C[C@H](C)[C@H](CN(C)C(=O)Nc2ccccc2)Oc2c(NC(=O)Nc3ccc(C(F)(F)F)cc3)cccc2C1=O,70.2% (active)
12,C[C@@H]1CN([C@@H](C)CO)C(=O)c2cc(NS(=O)(=O)c3ccc(Cl)cc3)ccc2O[C@H]1CN(C)S(=O)(=O)c1cn(C)cn1,-11.5% (inactive)
13,COc1ccc(S(=O)(=O)N(C)C[C@@H]2Oc3ccc(NC(=O)C4CC4)cc3CC(=O)N([C@@H](C)CO)C[C@@H]2C)cc1,-7.17% (inactive)
14,COc1ccc(NC(=O)Nc2ccc3c(c2)CC(=O)N([C@@H](C)CO)C[C@H](C)[C@H](CN(C)C(=O)Nc2ccc4c(c2)OCO4)O3)cc1,-16.4% (inactive)
15,Cc1ccc(S(=O)(=O)N(C)C[C@H]2Oc3c(NS(=O)(=O)c4cn(C)cn4)cccc3C(=O)N([C@@H](C)CO)C[C@H]2C)cc1,-10.8% (inactive)
16,Cc1noc(C)c1NC(=O)Nc1ccc2c(c1)C(=O)N([C@H](C)CO)C[C@H](C)[C@@H](CN(C)S(=O)(=O)c1cn(C)cn1)O2,-7.25% (inactive)
17,C[C@@H]1CN([C@@H](C)CO)C(=O)c2cccc(NC(=O)Nc3ccc4c(c3)OCO4)c2O[C@@H]1CN(C)C(=O)Nc1ccc(F)cc1,-15.6% (inactive)
18,COc1cc(/C=N\NC(=O)CCCCCCC(=O)NO)c(Br)cc1O,22.6% (inactive)
19,C[C@@H]1CN([C@H](C)CO)C(=O)Cc2cc(NC(=O)Nc3ccc4c(c3)OCO4)ccc2O[C@H]1CN(C)Cc1ccc(C(=O)O)cc1,-10.7% (inactive)
20,CC(C)NC(=O)N(C)C[C@@H]1Oc2c(cccc2N(C)C)C(=O)N([C@H](C)CO)C[C@@H]1C,-30.9% (inactive)
21,C[C@H](CO)N1C[C@H](C)[C@H](CN(C)Cc2ccc(C(F)(F)F)cc2)Oc2ccc(N(C)C)cc2CC1=O,50.9% (inactive)

row,SMILES,activity score (inhibition)
1,COc1ccc(S(=O)(=O)Nc2ccc3c(c2)C(=O)N([C@H](C)CO)C[C@H](C)[C@@H](CN(C)Cc2ccc(-c4ccccc4)cc2)O3)cc1,55.9% (active)
2,C[C@H](CO)N1C[C@H](C)[C@@H](CN(C)Cc2ccc(C(F)(F)F)cc2)Oc2ccc(NC(=O)CCC(F)(F)F)cc2C1=O,7.64% (inactive)
3,C[C@H](CO)N1C[C@H](C)[C@@H](CN(C)S(=O)(=O)c2ccc(F)cc2)Oc2ccc(NC(=O)CCC(F)(F)F)cc2C1=O,4.98% (inactive)
4,C[C@@H]1CN([C@@H](C)CO)C(=O)Cc2cc(NC(=O)Cc3ccccc3)ccc2O[C@@H]1CN(C)Cc1ccc(Oc2ccccc2)cc1,65.6% (active)
5,COc1ccc(S(=O)(=O)Nc2cccc3c2O[C@@H](CN(C)S(=O)(=O)c2ccc(F)cc2)[C@H](C)CN([C@H](C)CO)C3=O)cc1,-4.59% (inactive)
6,C[C@H](CO)N1C[C@H](C)[C@H](CN(C)C(=O)NC2CCCC2)Oc2ncc(-c3ccc(F)cc3)cc2C1=O,6.58% (inactive)
7,Cc1noc(C)c1S(=O)(=O)N(C)C[C@H]1Oc2ccc(NC(=O)Nc3cccc4ccccc34)cc2CC(=O)N([C@@H](C)CO)C[C@H]1C,23.8% (inactive)
8,C[C@H]1CN([C@@H](C)CO)C(=O)c2cccc(NC(=O)c3ccc(-c4nccs4)cc3)c2O[C@H]1CN(C)Cc1ccc(C(=O)O)cc1,-0.442% (inactive)
9,C[C@@H]1CN([C@@H](C)CO)C(=O)c2cccc(NC(=O)c3cnccn3)c2O[C@H]1CN(C)Cc1ccc(C(=O)O)cc1,2.36% (inactive)
10,C[C@H]1CN([C@@H](C)CO)C(=O)c2cccc(NC(=O)Nc3ccc(C(F)(F)F)cc3)c2O[C@@H]1CN(C)Cc1ccccc1,8.46% (inactive)
11,COc1ccc(CN(C)C[C@@H]2Oc3ccc(NS(=O)(=O)c4cn(C)cn4)cc3C(=O)N([C@@H](C)CO)C[C@H]2C)cc1,-24.5% (inactive)
12,CC(C)NC(=O)Nc1ccc2c(c1)CC(=O)N([C@H](C)CO)C[C@@H](C)[C@@H](CN(C)Cc1ccc(C(=O)Nc3ccccc3N)cc1)O2,52.3% (inactive)
13,Cc1ccc(S(=O)(=O)Nc2ccc3c(c2)CC(=O)N([C@@H](C)CO)C[C@@H](C)[C@@H](CN(C)S(=O)(=O)c2ccccc2)O3)cc1,52% (inactive)
14,C[C@@H]1CN([C@H](C)CO)C(=O)c2cccc(NC(=O)Nc3ccc(F)cc3)c2O[C@@H]1CN(C)C(=O)Nc1ccc(C(F)(F)F)cc1,-4.83% (inactive)
15,C[C@H](CO)N1C[C@H](C)[C@H](CN(C)S(C)(=O)=O)Oc2c(NC(=O)c3ccc(-c4nccs4)cc3)cccc2C1=O,9.35% (inactive)
16,Cc1noc(C)c1NC(=O)Nc1ccc2c(c1)C(=O)N([C@@H](C)CO)C[C@H](C)[C@H](CN(C)CC1CCCCC1)O2,7.21% (inactive)
17,CC(C)NC(=O)N(C)C[C@@H]1Oc2c(NC(=O)c3nc4ccccc4s3)cccc2C(=O)N([C@H](C)CO)C[C@H]1C,47.9% (inactive)
18,C[C@@H]1CN([C@H](C)CO)C(=O)c2cccc(NC(=O)c3nc4ccccc4s3)c2O[C@H]1CN(C)S(=O)(=O)c1ccc(Cl)cc1,67.6% (active)
19,CNC[C@H]1Oc2ccc(NS(=O)(=O)c3ccc(F)cc3)cc2C(=O)N([C@@H](C)CO)C[C@@H]1C,-7.11% (inactive)
20,C[C@@H]1CN([C@@H](C)CO)C(=O)c2cccc(NC(=O)c3nc4ccccc4s3)c2O[C@H]1CN(C)S(=O)(=O)c1cccs1,28.4% (inactive)
21,C[C@@H]1CN([C@H](C)CO)C(=O)c2cccc(NC(=O)c3nc4ccccc4s3)c2O[C@@H]1CN(C)C,-35.8% (inactive)

row,SMILES,activity score (inhibition)
1,Cc1cccc(CN(C)C[C@@H]2OCc3cn(nn3)CCCC(=O)N([C@@H](C)CO)C[C@H]2C)c1,-37.4% (inactive)
2,C[C@H](CO)N1C[C@H](C)[C@H](CN(C)Cc2ccc3c(c2)OCO3)Oc2c(NS(=O)(=O)c3ccccc3)cccc2C1=O,4.5% (inactive)
3,C[C@@H]1CCCCO[C@H](CN(C)Cc2ccncc2)[C@@H](C)CN([C@H](C)CO)C(=O)c2cc(NC(=O)CCCN(C)C)ccc2O1,-8.02% (inactive)
4,C[C@@H]1CN([C@H](C)CO)C(=O)c2cccc(NC(=O)c3cnccn3)c2O[C@@H]1CN(C)Cc1ccc(C(=O)Nc2ccccc2N)cc1,67.2% (active)
5,C[C@@H]1CCCCO[C@@H](CN(C)Cc2ccc(C(F)(F)F)cc2)[C@@H](C)CN([C@H](C)CO)C(=O)c2cc(NC(=O)Nc3ccccc3)ccc2O1,67.7% (active)
6,C[C@H]1CN([C@@H](C)CO)C(=O)c2cccc(NC(=O)Nc3ccc(C(F)(F)F)cc3)c2O[C@H]1CN(C)S(=O)(=O)c1ccccc1,11.5% (inactive)
7,Cc1ccc(S(=O)(=O)Nc2cccc3c2O[C@H](CN(C)C(=O)Nc2ccc(C(F)(F)F)cc2)[C@@H](C)CN([C@@H](C)CO)C3=O)cc1,-14.4% (inactive)
8,Cc1ccc(S(=O)(=O)N(C)C[C@H]2Oc3ccc(NS(=O)(=O)c4ccccc4)cc3CC(=O)N([C@@H](C)CO)C[C@H]2C)cc1,57.7% (active)
9,C[C@H](CO)N1C[C@H](C)[C@H](CN(C)Cc2ccc(C(F)(F)F)cc2)Oc2ccc(NS(=O)(=O)c3ccc(Cl)cc3)cc2C1=O,60.9% (active)
10,C[C@H](CO)N1C[C@H](C)[C@H](CN(C)Cc2ccncc2)Oc2ccc(NS(=O)(=O)c3ccc(F)cc3)cc2CC1=O,-4.01% (inactive)
11,C[C@H]1CN([C@@H](C)CO)C(=O)Cc2cc(NC(=O)Nc3ccccc3)ccc2O[C@H]1CN(C)Cc1ccncc1,6.16% (inactive)
12,C[C@@H]1CN([C@H](C)CO)C(=O)Cc2cc(NC(=O)Nc3ccccc3)ccc2O[C@@H]1CN(C)Cc1ccc(C(F)(F)F)cc1,14.2% (inactive)
13,C[C@H]1CN([C@@H](C)CO)C(=O)Cc2cc(NS(C)(=O)=O)ccc2O[C@@H]1CN(C)S(=O)(=O)c1ccc(Cl)cc1,2.12% (inactive)
14,Cc1ccc(CN(C)C[C@@H]2OCc3cnnn3CCCC(=O)N([C@@H](C)CO)C[C@H]2C)cc1,-0.307% (inactive)
15,C[C@H](CO)N1C[C@H](C)[C@H](CN(C)Cc2ccc(C(=O)Nc3ccccc3N)cc2)Oc2ccc(NC(=O)Nc3ccccc3)cc2CC1=O,48.5% (inactive)
16,Cc1cccc(S(=O)(=O)N(C)C[C@@H]2OCc3cnnn3CCCC(=O)N([C@H](C)CO)C[C@@H]2C)c1,5.66% (inactive)
17,C[C@@H]1CN([C@@H](C)CO)C(=O)c2cccc(NC(=O)C3CCOCC3)c2O[C@H]1CN(C)C(=O)NC1CCCCC1,2.53% (inactive)
18,C[C@@H]1CN([C@H](C)CO)C(=O)Cc2cc(NC(=O)Nc3ccc(F)cc3)ccc2O[C@@H]1CN(C)Cc1ccc2c(c1)OCO2,1.98% (inactive)
19,C[C@@H]1CN([C@H](C)CO)C(=O)Cc2cc(NC(=O)c3ccncc3)ccc2O[C@@H]1CN(C)Cc1ccncc1,-11.9% (inactive)
20,C[C@H](CO)N1C[C@H](C)[C@H](CN(C)S(=O)(=O)c2cn(C)cn2)Oc2c(NC(=O)c3ccc(-c4nccs4)cc3)cccc2C1=O,-7.9% (inactive)
